From PubChem BioAssay
KB-3-1 cytotox – KB-3-1 parental cell cytotoxicity. KB-3-1 viability, CellTiter-Glo ATP luminescence, 72 h. Potency, µM (highest dose often 46.1 µM), hits mostly cytotoxic. 400,000 compounds, 1.4% hits. AID 1347075; note: % is set by controls: 0 for no effect and ±100 for the full control effect; nearly all actives have a fitted effect of over 60% in size
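KB-3-1 cells, DMEM (no phenol red) + 10% FBS; compound by pin transfer, 72 h, 37 °C. Readout: CellTiter-Glo luminescence after 10 min. Data normalized, curve-fitted.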
SW480 rerep – inducers of DNA re-replication in SW480 colon cancer cells | 340,000 compounds, 1.8% hits | SW480 DNA re-replication, Hoechst DNA content imaging, 48 h | AID 624297 | Potency, µM (doses to about 46.1 µM), inactives show top-dose re-replication activation, hits mostly activators; note: % of control where 0% means no effect; nearly all actives have a fitted effect of over 55% in size
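Image-based read-out: total Hoechst fluorescence of nuclei (405 nm excitation, 500-530 nm emission), with hits raising the fraction of high-intensity nuclei. SW480 colon cells incubated 48 hr with compounds at 37 C.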
HT1080NT lethal – kills 2HG-producing HT-1080-NT fibrosarcoma cells; HT-1080-NT fibrosarcoma viability, CellTiter-Glo ATP luminescence, 48 h; Potency, µM (highest dose often 46.1 µM), inactives show top-dose activity, negative = less viability, actives largely listed as cytotoxic; 360,000 compounds, 1.6% hits; AID 686970;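 note: NT is the 2HG producing partner of a matched IDH1 knockdown line; 0% = DMSO-treated cells and -100% = media-only wells without cells; nearly all actives have a fitted effect of over 55% in size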
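HT-1080-NT fibrosarcoma cells (2HG-overproducing), 750 cells/well in RPMI with 5% FBS, dosed after 2 h and incubated 48 h at 37C. CellTiter-Glo luminescence normalized to DMSO and no-cell wells; concentration-response curves fitted and classed.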
HT1080 IDH1KD tx – toxicity to HT-1080 IDH1 knockdown cells (counter line). AID 686971. 360,000 compounds, 2% hits. Potency, µM (highest dose often 46.1 µM), without a hit: at the highest dose activity, negative = toxicity, actives largely listed as cytotoxic. HT-1080 IDH1 knockdown viability, ATP luminescence, 48 h;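 note: 0% = DMSO wells and -100% = cell-free medium wells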
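Knockdown cells (IDH1KD HT-1080) received compounds 2 h after plating at 750 cells/well and were kept 48 h at 37 °C in 5% FBS RPMI. A CellTiter-Glo luminescence read gave % activity for curve fitting.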
MCF10A rerep – inducers of DNA re-replication in MCF 10A breast cells. MCF 10A DNA re-replication, Hoechst nuclear intensity, 48 h. Potency, µM (titrated, usually from 46.1 µM), inactives show at the top dose activity, positive = re-replication, most hits filed as activators. 350,000 compounds, 2.9% hits; note: % of control where 0% means no effect; nearly all actives have a fitted effect of over 50% in size
KB-V1 cytotox – KB-V1 MDR subline cytotoxicity. KB-V1 MDR cells viability, CellTiter-Glo, 72 h. Potency, µM (top dose mostly 46.1 µM), hits mostly cytotoxic. 400,000 compounds, 3.4% hits. AID 1347076; note: % is set by controls: 0 for no effect and ±100 for the full control effect; nearly all actives have a fitted effect of over 60% in size
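Cells of the MDR subline KB-V1 are plated, dosed with compound at multiple concentrations, and incubated 72 h at 37 degrees C; CellTiter-Glo is then added and luminescence read after 10 min.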
* hit, by the source's call; i = inactive; ? = inconclusive; . = not tested or not shown; [ ] = remark or other dose. The list is not random: actives were taken first. Their share in the collection is about 8%. Calls come from the whole dose curve; as a rule, active = well fitted curve in the direction sought with a large enough effect; inconclusive = small, poorly fitted or top-dose-only effect, or another doubt; inactive = no such curve, though single readings can be large; an effect the other way counts as inactive or inconclusive. Potency is the fitted concentration of half-maximal effect.

SMILES	KB-3-1 cytotox	SW480 rerep	HT1080NT lethal	HT1080 IDH1KD tx	MCF10A rerep	KB-V1 cytotox
COc1ccc(N(CC(=O)Nc2ccc3c(c2)OCO3)S(=O)(=O)c2ccccc2)cc1OC	?	27.2%	0.1%	-0.2%	-15.4%	i
COc1cc(C(=S)N2CCOCC2)cc(OC)c1OC	?	0.1%	.	.	2.5%	i
CC12CCC(=O)N1C(C(=O)N1CCN(c3ccc([N+](=O)[O-])cc3)CC1)CS2 (centres undefined)	i	-0.3%	13.8%	?	1.1%	18.4µM*
C=CCSc1nc2c(c(=O)n(C)c(=O)n2C)n1CC	?	-21.5%	-2.3%	-21.3%	-1.5%	i
O=C(CN1CCOCC1)N/N=C/c1c(O)ccc2ccccc12	?	?	?	?	5.2%	i
O=C(NCc1ccncc1)C(=O)Nc1nc(C23CC4CC(CC(C4)C2)C3)cs1	i	7.0%	-0.2%	-7.9%	?	i
Cn1c(-c2ccc(F)cc2)cnc1NCc1ccccc1	?	?	-22.1%	-26.1%	?	20.6µM*
Cn1cc(CCNC(=O)CC2C(=O)NCCN2Cc2cccc(Oc3ccccc3)c2)cn1 (centres undefined)	?	25.9µM*	-4.1%	?	?	i
O=C(CNc1ccccc1)N/N=C/c1c(O)ccc2ccccc12	16.4µM*	?	10.3µM*	11.6µM*	?	i
COCCN1C(=O)c2ccc(C(=O)Nc3nccs3)cc2C1=O	i	1.16µM*	-3.9%	1.1%[9.24 µM]	?	i
CCOc1ccc(C(=O)Nc2nncs2)cc1OCC	i	3.9%	-4.2%	0.1%	-12.6%	i
Cc1cc(NS(=O)(=O)c2ccc(NC(=O)c3ccc([N+](=O)[O-])s3)cc2)nc(C)n1	?	?	-18.2%	-29.9%	18.4µM*	i
COc1ccc(N(CC(=O)NC2CCCC2)C(=O)Cn2nnc(-c3ccc(C)o3)n2)cc1	i	-1.4%	0.6%	-21.4%	0.5%	?
CC(C(=O)O)C(=O)O	i	?	3.2%	0.6%	-18.6%	i
Cc1ccc(-c2cc(C(F)(F)F)nc(SCC(=O)c3cccc([N+](=O)[O-])c3)n2)cc1	i	?	-23.1%	1.4%	?	?
CCN(CC(=O)Nc1c(F)cccc1F)C(=O)c1ccc(S(=O)(=O)N2CCC(C)CC2)cc1	i	0.4%	5.2%	0.1%	-1.2%	20.6µM*
FC(F)(F)Sc1ccc(NC(=S)NCc2ccccc2)cc1	?	-0.9%	-15.9%	-26.1%	?	?
Cc1cc(C)cc(Oc2ccc(NC(=O)C3CC=CCC3C(=O)O)cc2)c1 (centres undefined)	i	-0.6%	-15.2%	-19.5%	9.8%	i
O=C(N/N=C/c1c[nH]c2ccccc12)c1[nH]c2ccc(Br)cc2c1-c1ccccc1	1.64µM*	8.2µM*	7.31µM*	6.51µM*	?	?
O=C(c1cccs1)N1N=C(c2ccccc2)CC1c1ccc(O)cc1 (centres undefined)	i	5.4%	-9.6%	-6.7%	?	13µM*
O=C(Nc1nc(COc2ccccc2)cs1)C12CC3CC(CC(C3)C1)C2	i	-3.0%	6.31µM*	?	8.2µM*	i
CCCCCc1nnc(NC(=O)CS(=O)(=O)Cc2ccccc2)s1	i	-4.2%	2.5%	-4.5%	-1.9%	?
Cc1coc2cc3oc(=O)cc(C)c3cc12	i	?	2.2%	-3.0%	-56.0%	i
CN1CCc2c(OCC(=O)NC3CCCCC3)cccc2C1=O	i	-16.2%	7.5%	8.3%	-2.5%	i
Cc1ccc(C2=NNC(=Nc3ccc(F)cc3)SC2)cc1	i	25.1%	?	?	-8.3%	?
SMILES	KB-3-1 cytotox	SW480 rerep	HT1080NT lethal	HT1080 IDH1KD tx	MCF10A rerep	KB-V1 cytotox
CC(C)CCn1cnc2c(sc3nc4c(cc32)CSC(C)(C)C4)c1=O	i	-6.4%	9.0%	3.0%	?	?
O=C(O)c1ccc(N=c2oc3cc(O)ccc3cc2C(=O)NCc2ccccc2)cc1	i	243.9%	-12.8%	0.8%	?	i
CCOC(=O)C1CCCN(C(=O)c2cccc(S(=O)(=O)N(C)c3ccc(OC)cc3)c2)C1 (centres undefined)	i	-5.4%	0.5%	2.2%	8.3%	?
CCc1c(C(=O)NCc2ccccc2Cl)[nH]c(C)c1C(C)=O	i	-0.7%	-15.8%	-6.0%	?	7.31µM*
CC(C)(C)NC(=O)CSc1nc(Cc2ccccc2)nc2ccccc12	i	2.4%	-1.5%	-18.1%	0.651µM*	i
CCc1ccc(CNC(=O)c2cc3c(s2)-c2ccccc2OC3)cc1	14.6µM*	.	.	.	.	?
c1ccc(CCc2nn3c(Cn4nnc5ccccc54)nnc3s2)cc1	i	-8.2%	-13.4%	-0.4%	-0.5%	i
CCCn1nc(C(=O)Nc2nc(-c3ccccn3)cs2)c2ccccc2c1=O	?	-11.4%	?	?	23.1µM*	i
Cc1cc(NC(=O)CSc2nnc(C(C)N(C)C)n2Cc2ccccc2)no1 (centres undefined)	i	4.5%	1.0%	5.4%	0.6%	?
COc1cc2ccc(=O)oc2c(O)c1OCC=C(C)C	i	2.06µM*	-28.5%	?	-9.5%	i
O=C(Nc1ccc(Oc2cccnc2)cc1)c1ccccc1F	?	-0.8%	11.2%	1.4%	1.9%	16.4µM*
Cc1noc(C)c1-c1ccc(C(=O)N2CCN(C)CC2)c2occc12	i	.	10.2%	17.1%	.	i
CCN(CC)c1ccc(/C=N/NC(=S)NCc2ccccc2)cc1	i	?	6.8%	2.8%	20.6µM*	i
CCN(CC)S(=O)(=O)c1ccc(NC2c3ccccc3C(=O)N2c2ccc(C)cn2)cc1 (centres undefined)	i	-2.8%	8.2%	4.7%	-4.0%	i
Cc1cccc(-c2ccc3ncnc(NCc4cccs4)c3c2)c1	13µM*	6.4%	.	.	8.5%	i
Cc1nn(C)c(C)c1S(=O)(=O)N(CC(=O)NCCCOC(C)C)c1ccc(C(C)C)cc1	i	-0.3%	6.0%	1.2%	-1.3%	4.61µM*
O=C1CCCc2c1nc(-c1ccccc1F)n2O	i	-48.6%	-1.9%	-6.1%	5.2%	i
